Test results: the supplement of paper PMC11732987, “Enantioselective OTUD7B fragment discovery through chemoproteomics screening and high-throughput optimisation” (Communications Chemistry, 2025)

Key:
Experiment in all cases: log2 ratio of Biotin-Ahx-Ub-VS probe labelling (fragment/DMSO); higher = less target engagement (more negative = stronger competition), active = hit call of the paper (q ≤ 0.05, log2 ratio ≤ -1)
Conditions in all cases: compound concentration: 200 uM; treatment time: 3 h
[1] = biological target: T1, USP42 (UniProt Q9H9J4)
T1 sequence (whole entry): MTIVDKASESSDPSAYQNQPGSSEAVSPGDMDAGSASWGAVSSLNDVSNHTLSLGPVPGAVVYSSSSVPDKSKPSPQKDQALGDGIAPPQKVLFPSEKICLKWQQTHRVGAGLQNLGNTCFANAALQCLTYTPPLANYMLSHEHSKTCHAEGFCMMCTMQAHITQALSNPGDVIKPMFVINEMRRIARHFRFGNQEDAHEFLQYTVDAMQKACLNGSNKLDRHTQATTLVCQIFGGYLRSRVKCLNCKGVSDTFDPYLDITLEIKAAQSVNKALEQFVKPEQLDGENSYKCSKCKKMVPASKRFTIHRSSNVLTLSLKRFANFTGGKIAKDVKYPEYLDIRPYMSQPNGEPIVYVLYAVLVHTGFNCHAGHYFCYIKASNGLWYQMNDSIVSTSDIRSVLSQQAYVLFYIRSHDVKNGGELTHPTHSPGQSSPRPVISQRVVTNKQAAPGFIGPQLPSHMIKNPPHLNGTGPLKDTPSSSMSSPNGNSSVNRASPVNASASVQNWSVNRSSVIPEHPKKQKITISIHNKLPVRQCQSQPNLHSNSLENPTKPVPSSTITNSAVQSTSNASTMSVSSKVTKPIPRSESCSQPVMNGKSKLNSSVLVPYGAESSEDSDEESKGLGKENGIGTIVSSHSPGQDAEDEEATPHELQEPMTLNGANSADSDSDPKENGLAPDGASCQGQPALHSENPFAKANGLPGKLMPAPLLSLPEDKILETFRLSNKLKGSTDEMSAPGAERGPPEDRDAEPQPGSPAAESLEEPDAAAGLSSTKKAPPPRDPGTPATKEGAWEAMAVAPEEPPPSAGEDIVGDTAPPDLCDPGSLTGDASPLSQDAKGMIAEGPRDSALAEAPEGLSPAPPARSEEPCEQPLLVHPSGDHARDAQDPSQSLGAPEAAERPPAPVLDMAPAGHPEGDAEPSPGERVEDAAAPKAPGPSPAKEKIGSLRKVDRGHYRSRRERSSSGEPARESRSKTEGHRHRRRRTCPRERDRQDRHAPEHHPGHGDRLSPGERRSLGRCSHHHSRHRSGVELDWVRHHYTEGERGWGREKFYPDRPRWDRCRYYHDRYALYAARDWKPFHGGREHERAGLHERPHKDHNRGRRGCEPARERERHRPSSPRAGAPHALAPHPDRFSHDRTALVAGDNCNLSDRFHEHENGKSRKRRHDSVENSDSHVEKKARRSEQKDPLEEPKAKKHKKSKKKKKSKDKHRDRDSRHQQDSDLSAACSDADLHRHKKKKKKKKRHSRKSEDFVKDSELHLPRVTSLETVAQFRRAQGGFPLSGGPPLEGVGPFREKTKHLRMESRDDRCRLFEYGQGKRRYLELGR
How it was run: (§1)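 HEK293T lysate (495 µg per sample, in Tris/CHAPS/IGEPAL buffer with protease inhibitors) was treated in triplicate with fragment at 200 µM or with DMSO for 3 h. It was then treated with Biotin-Ahx-Ub-VS (0.5 µM final) for 1 h. Labelled DUBs were NeutrAvidin-enriched, digested with LysC and trypsin, and run by diaPASEF LC-MS/MS. Spectronaut label-free quantities were global-median-normalised. Values are average log2 ratios fragment/DMSO by unpaired t-test, using proteins with ≥2 unique peptides.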

[2] = biological target: USP46 (UniProt P62068)
USP46, sequence (P62068 whole entry): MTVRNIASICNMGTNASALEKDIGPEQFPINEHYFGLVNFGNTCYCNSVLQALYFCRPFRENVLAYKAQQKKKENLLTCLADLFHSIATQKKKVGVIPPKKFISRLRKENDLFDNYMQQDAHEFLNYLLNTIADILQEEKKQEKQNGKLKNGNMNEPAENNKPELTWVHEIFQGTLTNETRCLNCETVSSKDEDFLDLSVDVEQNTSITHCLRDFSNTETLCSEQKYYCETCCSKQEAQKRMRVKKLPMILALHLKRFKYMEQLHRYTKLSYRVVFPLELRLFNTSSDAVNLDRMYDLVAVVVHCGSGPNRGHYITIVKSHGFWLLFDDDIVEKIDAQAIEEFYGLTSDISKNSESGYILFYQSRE
How it was run: as §1

[3] = biological target: T2, USP47 (UniProt Q96K76)
T2 sequence (whole entry): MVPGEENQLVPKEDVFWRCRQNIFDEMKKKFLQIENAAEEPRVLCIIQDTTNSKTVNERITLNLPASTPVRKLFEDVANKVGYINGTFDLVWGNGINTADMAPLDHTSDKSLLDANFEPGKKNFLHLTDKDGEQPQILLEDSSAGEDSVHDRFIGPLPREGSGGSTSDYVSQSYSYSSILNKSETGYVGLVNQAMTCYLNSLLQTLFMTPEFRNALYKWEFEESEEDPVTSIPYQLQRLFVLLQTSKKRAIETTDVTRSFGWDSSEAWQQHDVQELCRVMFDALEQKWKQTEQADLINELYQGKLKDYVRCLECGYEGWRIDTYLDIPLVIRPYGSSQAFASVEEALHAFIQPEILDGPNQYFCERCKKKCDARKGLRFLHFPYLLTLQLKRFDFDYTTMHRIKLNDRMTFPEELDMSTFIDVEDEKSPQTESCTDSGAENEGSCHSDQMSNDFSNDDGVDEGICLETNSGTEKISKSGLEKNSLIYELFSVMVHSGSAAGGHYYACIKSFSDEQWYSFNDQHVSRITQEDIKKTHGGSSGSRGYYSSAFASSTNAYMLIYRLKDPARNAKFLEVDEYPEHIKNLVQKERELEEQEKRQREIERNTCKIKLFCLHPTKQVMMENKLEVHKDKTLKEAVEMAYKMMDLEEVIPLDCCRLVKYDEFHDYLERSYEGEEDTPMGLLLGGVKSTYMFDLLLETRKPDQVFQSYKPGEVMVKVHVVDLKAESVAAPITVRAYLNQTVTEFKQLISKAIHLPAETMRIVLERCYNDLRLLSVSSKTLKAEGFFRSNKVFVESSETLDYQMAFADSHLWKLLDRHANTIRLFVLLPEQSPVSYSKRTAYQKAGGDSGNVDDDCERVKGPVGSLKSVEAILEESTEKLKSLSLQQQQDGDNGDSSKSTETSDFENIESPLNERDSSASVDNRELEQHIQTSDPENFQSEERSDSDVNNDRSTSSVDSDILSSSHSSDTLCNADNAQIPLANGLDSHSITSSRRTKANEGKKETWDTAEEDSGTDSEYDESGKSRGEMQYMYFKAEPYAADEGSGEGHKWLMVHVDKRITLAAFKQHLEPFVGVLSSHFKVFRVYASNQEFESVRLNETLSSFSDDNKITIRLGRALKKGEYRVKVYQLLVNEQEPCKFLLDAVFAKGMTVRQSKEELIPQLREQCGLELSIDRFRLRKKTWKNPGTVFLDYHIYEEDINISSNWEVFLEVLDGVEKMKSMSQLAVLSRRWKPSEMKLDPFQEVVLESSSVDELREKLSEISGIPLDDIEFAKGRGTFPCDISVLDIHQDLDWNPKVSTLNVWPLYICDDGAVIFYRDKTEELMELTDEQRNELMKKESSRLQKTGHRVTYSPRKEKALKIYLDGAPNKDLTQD
How it was run: as §1

[4] = biological target: T3, USP48 (UniProt Q86UV5)
T3 sequence (whole entry): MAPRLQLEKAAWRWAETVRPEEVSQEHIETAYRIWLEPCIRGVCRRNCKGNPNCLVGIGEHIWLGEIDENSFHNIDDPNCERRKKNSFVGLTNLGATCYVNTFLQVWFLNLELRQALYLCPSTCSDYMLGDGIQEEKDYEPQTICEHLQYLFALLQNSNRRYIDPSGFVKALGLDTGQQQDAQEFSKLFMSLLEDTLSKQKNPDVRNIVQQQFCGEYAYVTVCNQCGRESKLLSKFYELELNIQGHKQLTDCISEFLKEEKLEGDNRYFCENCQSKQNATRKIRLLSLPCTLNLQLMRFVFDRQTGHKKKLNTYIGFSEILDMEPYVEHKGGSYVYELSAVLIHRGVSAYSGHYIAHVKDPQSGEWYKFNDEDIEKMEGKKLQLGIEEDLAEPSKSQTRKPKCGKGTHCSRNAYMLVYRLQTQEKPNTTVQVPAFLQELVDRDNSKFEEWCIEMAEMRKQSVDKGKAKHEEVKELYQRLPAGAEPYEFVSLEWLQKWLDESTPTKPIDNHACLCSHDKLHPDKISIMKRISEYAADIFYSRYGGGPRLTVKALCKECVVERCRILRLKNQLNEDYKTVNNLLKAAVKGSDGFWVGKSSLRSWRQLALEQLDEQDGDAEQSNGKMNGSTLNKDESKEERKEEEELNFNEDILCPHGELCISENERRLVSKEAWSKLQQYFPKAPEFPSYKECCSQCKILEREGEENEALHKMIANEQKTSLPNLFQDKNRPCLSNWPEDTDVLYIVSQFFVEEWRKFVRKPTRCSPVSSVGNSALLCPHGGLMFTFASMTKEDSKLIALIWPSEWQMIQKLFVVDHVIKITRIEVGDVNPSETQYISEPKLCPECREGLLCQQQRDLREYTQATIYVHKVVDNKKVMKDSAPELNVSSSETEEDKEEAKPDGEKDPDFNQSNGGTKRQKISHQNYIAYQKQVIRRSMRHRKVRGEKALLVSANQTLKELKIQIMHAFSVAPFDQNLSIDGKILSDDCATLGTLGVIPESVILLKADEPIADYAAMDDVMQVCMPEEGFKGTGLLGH
How it was run: as §1

[5] = biological target: T4, USP5 (UniProt P45974)
T4 sequence (whole entry): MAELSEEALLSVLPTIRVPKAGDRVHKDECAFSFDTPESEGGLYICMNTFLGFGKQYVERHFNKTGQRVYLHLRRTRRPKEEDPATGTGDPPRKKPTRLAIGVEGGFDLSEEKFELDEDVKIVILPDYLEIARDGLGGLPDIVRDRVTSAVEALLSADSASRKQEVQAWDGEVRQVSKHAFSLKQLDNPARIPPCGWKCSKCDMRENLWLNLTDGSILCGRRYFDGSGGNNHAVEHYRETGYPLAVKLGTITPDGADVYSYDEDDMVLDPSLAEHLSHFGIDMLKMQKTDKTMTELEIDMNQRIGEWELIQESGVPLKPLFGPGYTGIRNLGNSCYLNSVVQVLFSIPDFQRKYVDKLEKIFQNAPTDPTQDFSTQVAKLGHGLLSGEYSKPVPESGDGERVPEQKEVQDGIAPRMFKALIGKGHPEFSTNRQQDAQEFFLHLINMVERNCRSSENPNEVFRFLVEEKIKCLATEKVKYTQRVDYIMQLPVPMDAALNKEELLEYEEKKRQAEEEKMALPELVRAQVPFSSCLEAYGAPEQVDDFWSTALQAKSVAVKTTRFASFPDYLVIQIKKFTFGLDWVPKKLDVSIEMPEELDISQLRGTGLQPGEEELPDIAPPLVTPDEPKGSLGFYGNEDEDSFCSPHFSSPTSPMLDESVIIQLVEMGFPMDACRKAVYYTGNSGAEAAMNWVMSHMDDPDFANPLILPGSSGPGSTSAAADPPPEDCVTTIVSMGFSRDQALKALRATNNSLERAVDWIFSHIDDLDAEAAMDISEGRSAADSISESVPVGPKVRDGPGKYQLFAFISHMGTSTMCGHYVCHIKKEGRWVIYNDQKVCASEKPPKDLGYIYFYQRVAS
How it was run: as §1

[6] = biological target: USP54 (UniProt Q70EL1)
How it was run: as §1

[7] = biological target: USP7 (UniProt Q93009)
USP7, sequence (Q93009 whole entry, looked up): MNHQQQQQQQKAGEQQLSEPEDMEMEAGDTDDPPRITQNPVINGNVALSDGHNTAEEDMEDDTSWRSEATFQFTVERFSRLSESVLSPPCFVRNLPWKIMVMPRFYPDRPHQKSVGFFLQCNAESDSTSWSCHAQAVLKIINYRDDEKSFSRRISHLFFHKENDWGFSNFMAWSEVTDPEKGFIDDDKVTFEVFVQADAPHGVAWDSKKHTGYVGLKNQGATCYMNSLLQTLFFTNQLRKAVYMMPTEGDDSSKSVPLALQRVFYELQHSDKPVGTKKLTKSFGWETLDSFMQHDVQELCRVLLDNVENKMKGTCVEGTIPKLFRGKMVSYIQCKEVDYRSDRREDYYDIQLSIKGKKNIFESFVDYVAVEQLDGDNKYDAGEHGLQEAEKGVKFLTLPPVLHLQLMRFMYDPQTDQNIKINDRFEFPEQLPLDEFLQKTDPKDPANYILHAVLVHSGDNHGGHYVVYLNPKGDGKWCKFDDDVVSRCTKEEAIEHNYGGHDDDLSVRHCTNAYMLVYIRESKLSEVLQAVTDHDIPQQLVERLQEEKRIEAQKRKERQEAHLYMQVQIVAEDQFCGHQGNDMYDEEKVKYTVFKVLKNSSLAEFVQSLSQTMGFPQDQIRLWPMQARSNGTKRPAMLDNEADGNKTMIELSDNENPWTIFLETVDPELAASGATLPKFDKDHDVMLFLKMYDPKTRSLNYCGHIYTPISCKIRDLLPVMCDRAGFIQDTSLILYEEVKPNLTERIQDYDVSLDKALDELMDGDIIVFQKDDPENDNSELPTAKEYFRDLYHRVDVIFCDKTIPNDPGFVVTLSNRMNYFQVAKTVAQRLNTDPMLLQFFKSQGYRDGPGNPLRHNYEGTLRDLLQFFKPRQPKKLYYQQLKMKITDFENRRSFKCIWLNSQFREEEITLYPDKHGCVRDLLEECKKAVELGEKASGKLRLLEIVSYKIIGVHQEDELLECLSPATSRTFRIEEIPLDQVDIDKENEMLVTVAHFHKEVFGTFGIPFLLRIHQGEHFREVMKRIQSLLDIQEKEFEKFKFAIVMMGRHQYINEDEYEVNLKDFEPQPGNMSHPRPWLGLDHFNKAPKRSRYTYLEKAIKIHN
How it was run: as §1

[8] = biological target: T5, USP8 (UniProt P40818)
T5 sequence (whole entry): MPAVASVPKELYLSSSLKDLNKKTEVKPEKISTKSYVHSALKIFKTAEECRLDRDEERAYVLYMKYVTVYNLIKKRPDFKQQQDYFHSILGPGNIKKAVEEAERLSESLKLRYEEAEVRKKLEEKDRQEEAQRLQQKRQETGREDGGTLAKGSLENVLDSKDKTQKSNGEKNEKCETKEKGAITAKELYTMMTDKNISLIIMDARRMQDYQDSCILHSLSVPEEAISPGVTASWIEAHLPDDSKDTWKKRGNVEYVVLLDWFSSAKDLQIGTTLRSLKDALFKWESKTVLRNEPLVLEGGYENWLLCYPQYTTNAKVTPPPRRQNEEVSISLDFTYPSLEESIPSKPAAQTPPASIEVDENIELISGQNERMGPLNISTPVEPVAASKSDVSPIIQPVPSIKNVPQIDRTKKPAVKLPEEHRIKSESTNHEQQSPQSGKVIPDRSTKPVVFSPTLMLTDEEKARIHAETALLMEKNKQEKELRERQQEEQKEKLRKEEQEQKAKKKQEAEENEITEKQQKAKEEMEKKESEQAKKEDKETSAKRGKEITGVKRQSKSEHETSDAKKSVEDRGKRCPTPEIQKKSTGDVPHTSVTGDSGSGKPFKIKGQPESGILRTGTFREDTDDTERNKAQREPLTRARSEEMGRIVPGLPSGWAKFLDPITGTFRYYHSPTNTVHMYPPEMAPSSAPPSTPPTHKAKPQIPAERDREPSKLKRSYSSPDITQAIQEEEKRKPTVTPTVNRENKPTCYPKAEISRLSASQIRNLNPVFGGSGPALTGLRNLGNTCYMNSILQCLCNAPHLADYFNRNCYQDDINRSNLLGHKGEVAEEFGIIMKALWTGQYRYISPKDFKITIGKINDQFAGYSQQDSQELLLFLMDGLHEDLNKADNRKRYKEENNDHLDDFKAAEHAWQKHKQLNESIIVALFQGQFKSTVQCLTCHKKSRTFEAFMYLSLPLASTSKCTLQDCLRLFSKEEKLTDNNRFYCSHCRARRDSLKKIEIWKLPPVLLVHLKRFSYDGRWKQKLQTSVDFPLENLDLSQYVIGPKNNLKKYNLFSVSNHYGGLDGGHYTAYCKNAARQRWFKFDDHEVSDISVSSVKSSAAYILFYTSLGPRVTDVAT
How it was run: as §1

[9] = biological target: USP9X (UniProt Q93008)
USP9X, sequence (Q93008 whole entry): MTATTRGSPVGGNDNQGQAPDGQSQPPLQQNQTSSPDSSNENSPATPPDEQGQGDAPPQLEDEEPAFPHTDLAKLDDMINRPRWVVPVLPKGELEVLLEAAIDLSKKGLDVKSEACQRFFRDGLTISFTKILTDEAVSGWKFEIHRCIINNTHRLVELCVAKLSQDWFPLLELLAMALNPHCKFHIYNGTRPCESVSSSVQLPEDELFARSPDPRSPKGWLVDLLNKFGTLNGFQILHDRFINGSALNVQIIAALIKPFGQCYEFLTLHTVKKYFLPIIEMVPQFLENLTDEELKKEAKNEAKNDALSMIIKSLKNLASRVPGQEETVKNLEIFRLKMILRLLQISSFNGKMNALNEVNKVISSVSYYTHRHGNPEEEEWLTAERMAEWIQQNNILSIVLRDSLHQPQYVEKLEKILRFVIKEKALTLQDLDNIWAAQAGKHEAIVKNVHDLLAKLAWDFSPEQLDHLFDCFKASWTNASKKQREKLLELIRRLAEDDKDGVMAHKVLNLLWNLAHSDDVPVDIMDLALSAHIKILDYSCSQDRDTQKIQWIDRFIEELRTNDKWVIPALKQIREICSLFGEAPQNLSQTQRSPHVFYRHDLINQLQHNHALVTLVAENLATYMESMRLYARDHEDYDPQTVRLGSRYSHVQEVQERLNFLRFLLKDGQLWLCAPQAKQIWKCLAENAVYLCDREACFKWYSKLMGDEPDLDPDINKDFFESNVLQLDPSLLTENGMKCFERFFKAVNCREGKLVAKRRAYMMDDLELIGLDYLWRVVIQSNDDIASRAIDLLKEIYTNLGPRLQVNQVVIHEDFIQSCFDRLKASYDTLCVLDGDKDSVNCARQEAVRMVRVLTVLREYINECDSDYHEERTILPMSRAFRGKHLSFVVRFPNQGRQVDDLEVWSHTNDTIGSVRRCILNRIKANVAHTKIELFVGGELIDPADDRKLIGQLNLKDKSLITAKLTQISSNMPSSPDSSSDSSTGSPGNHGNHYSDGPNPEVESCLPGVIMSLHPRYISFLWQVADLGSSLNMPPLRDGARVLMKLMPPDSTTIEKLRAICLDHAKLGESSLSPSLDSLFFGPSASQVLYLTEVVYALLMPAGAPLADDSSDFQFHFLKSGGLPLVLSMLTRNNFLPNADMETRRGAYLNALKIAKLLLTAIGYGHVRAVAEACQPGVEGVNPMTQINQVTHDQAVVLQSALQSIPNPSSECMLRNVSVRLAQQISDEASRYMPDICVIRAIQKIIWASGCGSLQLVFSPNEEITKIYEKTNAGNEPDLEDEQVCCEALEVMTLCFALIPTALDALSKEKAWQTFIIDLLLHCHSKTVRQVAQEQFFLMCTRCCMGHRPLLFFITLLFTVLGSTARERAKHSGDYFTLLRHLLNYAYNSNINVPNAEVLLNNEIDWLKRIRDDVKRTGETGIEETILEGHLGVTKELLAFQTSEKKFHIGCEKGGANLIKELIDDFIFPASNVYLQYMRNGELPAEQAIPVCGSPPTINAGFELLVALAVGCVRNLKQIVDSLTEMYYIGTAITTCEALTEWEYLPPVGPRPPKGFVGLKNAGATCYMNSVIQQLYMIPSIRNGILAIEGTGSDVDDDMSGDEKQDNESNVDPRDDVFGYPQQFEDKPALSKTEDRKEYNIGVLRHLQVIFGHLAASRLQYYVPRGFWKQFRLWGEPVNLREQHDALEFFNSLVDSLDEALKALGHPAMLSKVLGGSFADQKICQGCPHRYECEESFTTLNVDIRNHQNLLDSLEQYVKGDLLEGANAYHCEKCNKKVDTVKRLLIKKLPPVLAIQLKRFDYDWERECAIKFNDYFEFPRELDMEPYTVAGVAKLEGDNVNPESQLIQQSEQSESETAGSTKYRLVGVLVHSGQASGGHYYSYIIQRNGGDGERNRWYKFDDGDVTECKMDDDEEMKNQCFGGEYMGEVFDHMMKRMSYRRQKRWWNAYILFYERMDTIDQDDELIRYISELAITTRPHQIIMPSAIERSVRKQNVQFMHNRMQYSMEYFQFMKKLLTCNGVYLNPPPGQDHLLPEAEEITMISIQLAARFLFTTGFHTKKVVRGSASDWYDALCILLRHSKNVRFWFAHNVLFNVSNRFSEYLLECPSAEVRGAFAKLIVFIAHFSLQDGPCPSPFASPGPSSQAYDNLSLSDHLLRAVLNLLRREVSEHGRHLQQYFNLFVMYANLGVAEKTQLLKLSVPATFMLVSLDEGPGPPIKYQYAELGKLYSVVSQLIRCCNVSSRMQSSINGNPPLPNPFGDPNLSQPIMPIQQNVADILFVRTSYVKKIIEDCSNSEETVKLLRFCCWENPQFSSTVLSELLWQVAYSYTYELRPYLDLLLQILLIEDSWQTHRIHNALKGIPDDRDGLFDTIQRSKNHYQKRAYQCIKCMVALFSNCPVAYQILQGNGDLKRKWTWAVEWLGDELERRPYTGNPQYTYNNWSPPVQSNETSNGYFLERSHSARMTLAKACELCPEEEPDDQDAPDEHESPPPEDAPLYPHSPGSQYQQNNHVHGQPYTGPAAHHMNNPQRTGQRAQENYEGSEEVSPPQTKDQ
How it was run: as §1

[10] = biological target: UniProt O00487
UniProt O00487, sequence (O00487 whole entry): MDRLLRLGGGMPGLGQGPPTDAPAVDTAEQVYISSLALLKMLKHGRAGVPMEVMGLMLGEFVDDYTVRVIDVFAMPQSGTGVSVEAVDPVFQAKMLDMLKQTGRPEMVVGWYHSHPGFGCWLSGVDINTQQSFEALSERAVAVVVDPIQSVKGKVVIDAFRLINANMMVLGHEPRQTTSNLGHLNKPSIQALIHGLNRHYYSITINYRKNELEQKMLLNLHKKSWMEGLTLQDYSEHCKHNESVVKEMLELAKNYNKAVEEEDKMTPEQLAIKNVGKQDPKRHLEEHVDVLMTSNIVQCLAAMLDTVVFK
How it was run: as §1

Measured: log2 ratio of Biotin-Ahx-Ub-VS probe labelling

O=C(CCl)Nc1cc(Cl)ccc1-n1cncn1
active: [7] -1.33 | [9] -1.04
inactive: [1] 0.477 | [2] -0.691 | [3] -0.4 | [4] -0.638 | [5] -0.61 | [6] 0.943 | [8] -0.73 | [10] -0.13
